# In the library only some 2.1% were active in any assay of this set; here they are far more common.
# Giardia kill – Small Molecules that selectively kill Giardia lamblia: qHTS. actives 0.15% (n = 340,000). activity change, % at 7.66 µM, hits read low. Giardia lamblia trophozoite viability; in the data active = activity change below about -80%; inconclusive = between about -30% and that limit;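 also: parasites exposed to compound for two days anaerobically before the ATP read; % is scaled to controls: 0 for no effect and ±100 for the full control effect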
#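 Trophozoites 100 cells/well + cpd; 48 hrs, 37 deg C, anaerobic. ATPLite 1-Step added, 15-30 min RT, luminescence read (ATP-based viability).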
# ClpP mod – qHTS Assay for Activators of ClpP | Potency, µM (series often up to 57.5 µM), for inactives: at the top dose activity change, negative = active | actives 1.9% (n = 340,000) | purified B. subtilis ClpP, FRET peptide cleavage, 20 min | ATP-dependent Clp protease proteolytic subunit (Bacillus subtilis (strain 168)), P80244; active = well fitted falling curve with a large enough effect; inconclusive = small, poorly fitted or top-dose-only effect; inactive = no such curve, though single readings can be large or run the other way; also: potency is read from the fitted curve at half-maximal effect; the source files actives as falling curves though it sought activators and does not explain the sign; nearly all actives have a fitted effect of over 65% in size
#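 Purified B. subtilis ClpP, 10 microg/mL final in Tris/HCl pH8 with KCl, BSA, glycerol and Tween-20, cleaved an Abz/nitrotyrosine-quenched decapeptide. Fluorescence (ex 320, em 430) was read at 0 and 20 min at room temperature. Delta was normalized to 5.8 microM ADEP and DMSO/no-enzyme controls.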
# B2AR arrestin – qHTS assay of beta-arrestin-biased ligands of beta2-adrenergic receptor | Beta-2 adrenergic receptor (Homo sapiens), P07550 | beta-arrestin recruitment to beta2AR, cell-based reporter | Potency, µM (doses to about 46.1 µM), for inactives: top-dose activation, hits mostly activators | actives 0.02% (n = 330,000);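 also: potency is read from the fitted curve at half-maximal effect; 0% = DMSO controls and full agonism = EC100 isoproterenol or metaproterenol; nearly all actives have a fitted effect of over 65% in size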
# Target sequence (P07550 whole entry, looked up): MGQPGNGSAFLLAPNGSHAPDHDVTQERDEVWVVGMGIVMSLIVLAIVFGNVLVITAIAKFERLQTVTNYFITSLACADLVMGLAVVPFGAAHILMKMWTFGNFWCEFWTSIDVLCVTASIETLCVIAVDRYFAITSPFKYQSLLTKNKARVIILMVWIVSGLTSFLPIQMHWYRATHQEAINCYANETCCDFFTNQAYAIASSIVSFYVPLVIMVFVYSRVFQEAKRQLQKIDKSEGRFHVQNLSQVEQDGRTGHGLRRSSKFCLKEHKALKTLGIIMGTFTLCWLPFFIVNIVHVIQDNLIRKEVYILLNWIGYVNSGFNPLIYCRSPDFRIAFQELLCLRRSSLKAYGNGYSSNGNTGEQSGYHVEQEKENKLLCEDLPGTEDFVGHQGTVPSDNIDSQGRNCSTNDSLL
# p53 reactivator – qHTS assay for re-activators of p53 using a Luc reporter. H1299 p53-A138V BP100-luciferase reporter, luminescence, 24 h. Potency, µM (top dose mostly 92.2 µM), inactives show at the highest dose activity change, positive = activation, most hits filed as activators. actives 0.063% (n = 320,000). AID 504706, 2011; also: potency is read from the fitted curve at half-maximal effect; % of control where 0% means no effect; nearly all actives have a fitted effect of over 45% in size
#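 H1299 (p53-null), stable ts p53-A138V + BP100-Luc; 1000 cells/well, Opti-MEM/10% FBS; cpd 4 pt, 1:5; 24 h, 37 deg C, 5% CO2; detection reagent 10 min RT; luminescence.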
# uPA generation – qHTS for Inhibitors of Cell Surface uPA Generation | cell surface uPA generation assay, qHTS | actives 0.31% (n = 330,000) | Potency, µM (titrated, usually from 38.3 µM), for the others: at the top dose activity change, negative = inhibition, actives largely listed as inhibitors | AID 540303, 2011; active = well fitted inhibition curve with a large enough effect; inconclusive = small, poorly fitted or top-dose-only effect; inactive = no such curve, though single readings can be large or run the other way; tested in mouse RAW 264.7 cells; also: potency is read from the fitted curve at half-maximal effect; % is scaled to controls: 0 for no effect and ±100 for the full control effect; nearly all actives have a fitted effect of over 55% in size
# Mito fusion act – qHTS Assay for Small Molecule Inhibitors of Mitochondrial Division or Activators of Mitochondrial Fusion | Potency, µM (titrated, usually from 46.1 µM), for inactives: at the top dose growth rescue (activation), most hits filed as activators | actives 0.23% (n = 320,000) | AID 485298, 2010 | S. cerevisiae fusion-defective mutant growth rescue, CellTiterGlo 48 h; also: potency is read from the fitted curve at half-maximal effect; % of control where 0% means no effect; nearly all actives have a fitted effect of over 45% in size
#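 Yeast fusion mutant, YPEG (non-fermentable carbon), compound, 48 h at 37C non-permissive; CellTiterGlo added, 10 min RT, luminescence read. Rescued growth = division inhibition.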
# The depositor's hits bear a star; ? = inconclusive; . = no result shown. Unless noted, calls follow the shape of the dose curve; as a rule, active = well fitted curve in the direction sought with a large enough effect; inconclusive = small, poorly fitted or top-dose-only effect, or another doubt; inactive = no such curve, though single readings can be large; an effect the other way counts as inactive or inconclusive.
SMILES,Giardia kill,ClpP mod,B2AR arrestin,p53 reactivator,uPA generation,Mito fusion act
O=c1c(S(=O)(=O)c2ccccc2)cn(Cc2cccc(F)c2)c2cc(N3CCCC3)c(F)cc12,.,-9.3%,.,.,.,.
O=C(c1cn(-c2ccccc2)nc1-c1ccc(Br)cc1)N1CCOCC1,7.3,0.3%,0.0%,-17.7%,-5.2%,11.2µM*
Cc1cccc(-n2ncc3c(NCCN4CCOCC4)ncnc32)c1,32.9,-26.0%,-0.3%,12.1%,-2.5%,1.0%
COC(=O)[C@@]12C[C@@H](CC(=O)NCc3cccc(C(F)(F)F)c3)C(=O)N(CCc3ccc(OC)c(OC)c3)C1=CCC(C)(C)C2,.,2.6%,.,.,.,.
CCCCNC(=O)CSC1=Nc2ccccc2C2=NC(CCC(=O)NCc3ccccc3OC)C(=O)N12 (centres undefined),.,-26.9%,.,.,.,.
COc1cccc(-n2c(SCC(N)=O)nnc2-c2ccco2)c1,20.3,31.6µM*,0.4%,-35.1%,-0.3%,0.8%
COc1ccccc1-c1nc(SCC(=O)Nc2ccc(C)c(C)c2)n[nH]1,.,3.9%,.,.,.,.
Cc1cc(N)n2ncc(-c3cccc(Br)c3)c2n1,0.8,17.8µM*,0.0%,?,-11.9%,26.2%
CSc1ncc2c(n1)-c1ccccc1N(Cc1ccccc1C)S2(=O)=O,.,-4.2%,.,.,.,.
Cc1cnc2c(c1SCC(=O)Nc1ccc(F)cc1F)c(=O)n(C)c(=O)n2C,.,-0.1%,.,.,.,.
O=C(Nc1ccccc1)N(CCCN1CCOCC1)Cc1cc2cc3c(cc2[nH]c1=O)OCCO3,35.8,31.6µM*,-0.2%,1.4%,-2.8%,1.1%
CCOc1ccc(C2=C(C(=O)CC)Sc3nncn3N2C(=O)CC)cc1,.,0.7%,.,.,.,.
CCOC(=O)c1ccc(NC(=O)C2CCCN(c3ncnc4onc(C)c34)C2)cc1 (centres undefined),.,0.4%,.,.,.,.
Cc1c(SCCO)c(=O)[nH]c2cc3c(cc12)OCO3,-5.7,25.1µM*,-0.2%,-2.0%,.,0.3%
O=C(/C=C/c1ccco1)Nc1cccc(S(=O)(=O)N2CCOCC2)c1,-9.8,-2.9%,0.1%,4.8%,-12.3%,-6.3%
CCCC(=O)NCCc1c2n(c3ccc(OC)cc13)CCCc1ccccc1-2,.,.,.,.,.,18.4µM*
CCc1ccc(Nc2ccc(C(=O)O)cc2[N+](=O)[O-])cc1,-9.1,-0.3%,0.4%,6.6%,2.3%,20µM*
CCOC(=O)c1c(NC(=O)C2C3C=CC(C3)C2C(=O)O)sc2c1CCC(CC)C2 (centres undefined),-25.7,25.1µM*,3.6%,1.4%,-10.7%,-6.9%
Fc1ccc(-c2cn3ccccc3n2)cc1,14.5,3.4%,-0.7%,-1.2%,10µM*,-2.0%
CCC(=O)Nc1cccc(-c2cn3ccccc3n2)c1,-12.0,10µM*,-0.3%,?,2.9%,-3.3%
Cc1cccc(NC(=O)COc2ccc3c(c2)CCC3)n1,-12.3,28.2µM*,0.1%,19.6%,2.9%,1.2%
CC12CCC(=O)N1C(C(=O)OCC(=O)Nc1cccc(Br)c1)CS2 (centres undefined),2.0,.,0.5%,1.3%,-0.2%,13.0%
CN(CC(=O)Nc1ccc(Cl)cc1)C(=O)CCc1nc2sc3c(c2c(=O)[nH]1)CCCC3,7.3,31.6µM*,0.2%,15.3%,2.5%,-1.7%
Cc1nc(-c2ccc(C)c(N3CCN(C(=O)Nc4cccc(Cl)c4C)CC3)c2)no1,.,-1.4%,.,.,.,.
c1ccc(CCNc2ncnc3c2cnn3-c2ccccc2)cc1,3.0,-20.7%,0.1%,?,4.7%,?
Cc1cc(N2CCOCC2)n2nc(-c3cccc(F)c3)cc2n1,-10.3,?,-0.7%,-17.4%,.,8.0%
Cc1ccc(CCNC(=O)CCCn2c(=O)c3ccccc3n(CC(=O)Nc3cc(Cl)ccc3C)c2=O)cc1,.,0.9%,.,.,.,.
